Source: PubChem BioAssay AID1907 (The Scripps Research Institute Molecular Screening Center, 2009)
In all, about 1,900 compounds went through this assay and about 1,200 (63%) were called active. So high a share suggests a set chosen from earlier hits. Only a sample is shown. A number with no mark means an inactive call. No stated cut-off is given here; in the data, active means inhibition above about 22%; inactive means the rest.

Experiment: rat intestinal IEC-6 viability loss – cell-based, luminescence, cytotoxicity control, confirmation (AID 1907);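 further: 0% = vehicle and 100% = reference cytotoxic drug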
Conditions: IEC-6 rat intestinal epithelial viability, at 5 µM, active compounds read high
For CCN1/C(=C/c2ccc3ccc(C)cc3[n+]2CC)Sc2ccccc21, the inhibition was 39.8% (active).
In the case of CCOC(=O)CSC1=C(C#N)C(c2sccc2C)CC(=O)N1 (configuration not stated), the inhibition is reported as 51.2% (active).
In the case of COc1ccc(C2=NOC(C(=O)NCc3ccco3)C2)cc1OC (configuration not stated), the inhibition is reported as 39.3% (active).
In the case of Cc1ccc(Nc2nc(N3CCOCC3)nc(N3CCOCC3)n2)cc1Cl, the inhibition is reported as 63.1% (active).
With Cc1cccc(CS(=O)(=O)c2ncc(Cl)c(C(=O)Nc3ccc(F)cc3)n2)c1 the inhibition was 22.5% (active).
With C/C(=N\NC(=O)c1ccoc1C)c1ccccc1O the inhibition was 31.9% (active).
With CC(C)c1cc(C(=O)N/N=C/C(Br)=C/c2ccccc2)n[nH]1 the inhibition was 42.1% (active).
With Cc1cc(C(=O)OCC(=O)NCc2ccco2)c(C)n1-c1ccccc1 the inhibition was 55.2% (active).
For Cc1cccc(-n2ncc(Cl)c(Cl)c2=O)c1, the inhibition was 27.2% (active).
Work on CCOC(=O)C1=C(N)N2C(=O)C(C)SC2=C(C(=O)OCC)C1c1cc(OC)c(OC)c(OC)c1 (configuration not stated) yielded an inhibition of -3.21%.
With O=c1cc(-c2ccccc2)[nH]c2cc(F)ccc12 the inhibition was 53.6% (active).
In the case of O=C1C(=O)N(CC2COc3ccccc3O2)c2ccccc21 (configuration not stated), the inhibition is reported as -2.39%.
For CCOc1cc(/C=C/c2nc3ccccc3c(=O)[nH]2)cc(Br)c1OC, the inhibition was 50.8% (active).
With COc1ccc(Nc2cc(=O)oc3ccccc23)cc1 the inhibition was 49.1% (active).
With COC(=O)Nc1nc2ccc(Sc3ccccc3)cc2[nH]1 the inhibition was 53.4% (active).
With Cn1nccc1C(=O)NC1CCCc2c1cnn2-c1ccccc1F (configuration not stated) the inhibition was 7.23%.
For COc1ccccc1C1C2=C(COC2=O)Nc2cc3c(cc21)OCO3 (configuration not stated), the inhibition was 62.6% (active).
For Nc1c(C(=O)NCc2ccccc2)nnn1Cc1cccc(Cl)c1, the inhibition was 22.8% (active).
Molecule Cc1cccc(NC(=O)c2nc(S(=O)(=O)Cc3ccccc3)ncc2Cl)c1 has an inhibition of 12.9%.
For CCN(CC)c1ccc(NC(=O)c2ccc(Cl)nc2)cc1, the inhibition was 38% (active).
For Cc1ccc(S(=O)(=O)C2(S(=O)(=O)c3ccc(C)cc3)CCCC2)cc1, the inhibition was 23.1% (active).
With C=CCC1(CC=C)CCCN1C(=O)c1cc(COc2ccc(-n3cncn3)cc2)on1 the inhibition was 8.6%.
Molecule CC1CCCCN1S(=O)(=O)c1ccc(C(=O)Nc2nnc(-c3cccs3)o2)cc1 (configuration not stated) has an inhibition of 18.5%.
For C/C(=N\NC(=O)c1ccccc1F)c1ccccn1, the inhibition was 67.3% (active).
For CCOC(=O)c1c(C)[nH]c2c1-c1ccccc1C(=O)C2=O, the inhibition was 100% (active).
In the case of O=S(=O)(c1ccc(Br)cc1)N1CCC(c2nc3ccccc3[nH]2)CC1, the inhibition is reported as 27.5% (active).
With CC(C)OCCCNc1ncnc2c1[nH]c1ccc(F)cc12 the inhibition was 34.4% (active).
Work on Cc1nn2c(NCCN(C)C)c3c(nc2c1-c1ccccc1)CCC3 yielded an inhibition of -0.91%.
With CCOc1cc(C(=O)N2CCc3cc(OC)c(OC)cc3C2)ccc1OC(F)F the inhibition was 60.2% (active).
With CCCC1=Nc2cc(C(=O)NCc3ccco3)ccc2Sc2ccccc21 the inhibition was 58.2% (active).
CCOc1c(Nc2cccc(Cl)c2)c(=O)c1=O gave an inhibition of -1.97%.
Work on COc1cccc2sc(N(CCCN(C)C)C(=O)CCS(=O)(=O)c3ccccc3)nc12 yielded an inhibition of 7.79%.
In the case of CCOc1ncccc1C(=O)NCCc1ccc(OC)cc1, the inhibition is reported as 12.2%.
For C[C@@H]1C[C@@H]2O[C@H]2/C=C\C=C\C(=O)Cc2c(Cl)c(O)cc(O)c2C(=O)O1, the inhibition was 38.8% (active).
With COc1cc(NS(=O)(=O)c2ccc3ccccc3c2)c2ncccc2c1 the inhibition was 63.1% (active).
In the case of CCN1/C(=C\c2ccc3ccccc3[n+]2CC)Sc2cc(C)ccc21, the inhibition is reported as 39.4% (active).
In the case of O=C(CN1C(=O)C2C3C=CC(C3)C2C1=O)Nc1nc(-c2ccccn2)cs1 (configuration not stated), the inhibition is reported as 19.4%.
Cc1cc(C)n2nc(CNS(=O)(=O)c3c(F)c(F)c(F)c(F)c3F)nc2n1 gave an inhibition of 13%.
For Cc1ccc(-c2csc(NC3OC(=O)c4ccccc43)n2)cc1 (configuration not stated), the inhibition was 28.3% (active).
For CCCCCCCCn1c2c(c(=N)c3c1CCC3)CCCC2, the inhibition was 49.4% (active).
For COc1ccc(C)cc1Nc1nc(C)nc2c1oc1ccccc12, the inhibition was 22.4% (active).
In the case of COc1ccc(CNS(=O)(=O)c2cc(-c3cc(C)no3)ccc2C(C)C)cc1, the inhibition is reported as 51.7% (active).
In the case of COc1ccc(Nc2oc(-c3ccccc3Cl)nc2C#N)cc1, the inhibition is reported as 58.2% (active).
With Cc1ccc(/C=N/NC(=O)COc2ccccc2-c2ccccc2)cc1 the inhibition was 72.2% (active).
For COc1ccc2c(c1OC)C(=O)OC2Nc1nc(-c2ccccc2)cs1 (configuration not stated), the inhibition was 25% (active).
With Cc1cccc(/C=N/NC(=O)CNc2cccc3ccccc23)n1 the inhibition was 26.7% (active).
Molecule CCCOn1c(-n2nc(C)cc2C)nc2ccccc2c1=O has an inhibition of -7.58%.
In the case of CCOc1cccc(-n2nnnc2-c2ccc(OC)cc2)c1, the inhibition is reported as 39.2% (active).
With Cc1cccc(NS(=O)(=O)c2ccc(-c3cnc(C4CC4)o3)cc2)c1 the inhibition was 53% (active).
In the case of COc1ccc(Nc2cc(C)nc(-n3nc(C)cc3C)n2)cc1, the inhibition is reported as 54.9% (active).
CC(C)OC(=O)CN1C(=O)C(=O)c2ccccc21 gave an inhibition of 9.06%.
With Oc1cccc(/C=N/Nc2ccc(Cl)nn2)c1O the inhibition was 2.22%.
COc1ccccc1N(CC(=O)N/N=C(\C)c1ccccc1O)S(=O)(=O)c1ccc(C)cc1 gave an inhibition of 10.4%.
With COc1ccc(CS(=O)/C(Cl)=C(/Cl)C(=O)Nc2ccc(OC)nc2)cc1 (configuration not stated) the inhibition was 73.2% (active).
With COc1ccccc1NC(=O)c1ccc(C)s1 the inhibition was 5.92%.
With CCCOc1ccccc1C1CC(=O)Nc2cc3c(cc21)OCO3 (configuration not stated) the inhibition was 56.8% (active).
In the case of COc1ccccc1N1CCN(C(=O)c2cc(=O)c3cc(C)cc(C)c3o2)CC1, the inhibition is reported as 60% (active).
CSc1nnc(NC(=O)c2nc(S(=O)(=O)Cc3ccc(C)cc3)ncc2Cl)s1 gave an inhibition of 14.9%.
With COc1ccc(NC(=O)/C(Cl)=C(/Cl)S(=O)Cc2ccc(C)cc2)cn1 (configuration not stated) the inhibition was 89% (active).
For CSc1nnc2ccc(-c3ccc(C)cc3)nn12, the inhibition was 25% (active).
With COc1cccc(C(=O)Nc2ccc(N3CCCC3)cc2)c1 the inhibition was 43.2% (active).
Work on Cc1cccc(NC(=O)c2ccc([N+](=O)[O-])o2)c1 yielded an inhibition of 20%.
In the case of CC(=O)NC1=NN(C(C)=O)C(C)(c2ccc(Cl)s2)S1 (configuration not stated), the inhibition is reported as 41.6% (active).
For CNC[C@H](CC1CCCCC1)NC[C@H](NCCC1CCCC1)[C@H](C)O, the inhibition was 56.1% (active).
CC[n+]1cc(C)ccc1/C=C/c1ccc(N(C)C)cc1 showed an inhibition of 19.6%.
In the case of CC[C@H]1CN2CCc3cc(OC)c(OC)cc3[C@@H]2C[C@@H]1C[C@H]1NCCc2cc(OC)c(OC)cc21, the inhibition is reported as 97.2% (active).
With Cn1cccc1/C=N/NC(=O)CNc1cccc2ccccc12 the inhibition was 36.1% (active).
With CCOc1ccccc1NC(=O)Cn1nnc(C(=O)NCc2cccs2)c1N the inhibition was 56.9% (active).
With Cn1nccc1C(=O)NC1CCCc2c1cnn2-c1ccc(F)cc1F (configuration not stated) the inhibition was 23.2% (active).
For CCOC(=O)/C=C/C(=O)OCC(=O)NC(c1ccccc1)c1ccccc1, the inhibition was 43.9% (active).
With O=C(NC(Nc1nc2ccc([N+](=O)[O-])cc2s1)(C(F)(F)F)C(F)(F)F)c1ccccc1 the inhibition was 97.9% (active).
For CCCOC(=O)c1[nH]c2c(c1C)C(=O)CC(c1cccs1)C2 (configuration not stated), the inhibition was 57.1% (active).
For Cc1ccc(-n2c(SCC(=O)Nc3ncc(Cl)cc3Cl)nc3ccccc32)cc1, the inhibition was 44.1% (active).
With CCOc1ccccc1N1CCN(C(=O)c2ccc3[nH]c(C)c(C)c3c2)CC1 the inhibition was 29% (active).
For O=C(Nc1ccccc1Cl)/C(Cl)=C(\Cl)S(=O)c1ccccc1 (configuration not stated), the inhibition was 78.4% (active).
With CSc1nc(N(C)NC(=O)c2cccc(C)c2)c2ccccc2n1 the inhibition was 76.1% (active).
In the case of Cc1ccc(CS(=O)(=O)c2ncc(Cl)c(C(=O)Nc3nnc(C)s3)n2)cc1, the inhibition is reported as 23.3% (active).
With COc1cccc(C(=O)Nc2ccc(N3CCN(C(=O)c4ccco4)CC3)cc2)c1 the inhibition was 23.9% (active).
Molecule CC(C)(C)Nc1nc(-c2ccccn2)nc2ccccc12 has an inhibition of -6.6%.
Cc1nc(Nc2ccc3c(c2)OCCO3)c2nnn(Cc3ccccc3Cl)c2n1 showed an inhibition of 11.1%.
For CC(=O)c1ccc(Oc2cc(C)nc(-n3nc(C)cc3C)n2)cc1, the inhibition was 49.9% (active).
CCn1c(C)nc2c1C(=O)c1ccccc1C2=O showed an inhibition of 10.1%.
Work on Cc1onc(NC(=O)c2ccc([N+](=O)[O-])o2)c1Br yielded an inhibition of -1.42%.
With CCCCNc1nc2c(c(=O)n(C)c(=O)n2C)n1Cc1cccc(OC)c1 the inhibition was 19.3%.
Work on O=C(Nn1cc(C(=O)N2CCN(c3ccccc3F)CC2)c2ccccc2c1=O)c1cnccn1 yielded an inhibition of -3.18%.
In the case of O=C(NCCOc1cccnc1)c1ccc(OC2CCN(Cc3ccccn3)CC2)cc1, the inhibition is reported as 99.6% (active).
In the case of O=[N+]([O-])c1ccccc1S(=O)(=O)Nc1cccc2cccnc12, the inhibition is reported as 48.3% (active).
